12-LOX inh – inhibitors of human 12S-lipoxygenase ALOX12; 580,000 compounds, 1.1% hits; P18054; Potency, µM (top dose mostly 108 µM), usual class: inhibitors; purified 12hLO, xylenol orange hydroperoxide absorbance
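Hydroperoxide product was detected by ferrous iron/xylenol orange as the 573 to 405 nm absorbance ratio. Arachidonic acid at 40 uM (final) was turned over for 30 min at room temperature by 150 nM human 12hLO, pH 7.0 Hepes buffer, after 15 min compound preincubation.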
TDP1 cell CPT – growth inhibition of DT40 Tdp1-/-;hTDP1 cells with camptothecin (screen for TDP1 inhibitors) | chicken DT40 Tdp1-/-;hTDP1 cells + 20 nM CPT, ATP luminescence, 48 h | Potency, µM (top dose mostly 46.2 µM), actives largely listed as inhibitors | 420,000 compounds, 12% hits | AID 686979; further: nearly all actives have a fitted effect of over 55% in size
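Cell growth measured by CellTiter-Glo luminescence after a minimum 48 h, 37 C compound exposure with 20 nM CPT in Tdp1-knockout DT40 cells stably expressing hTDP1, seeded 400/well; qHTS titration format.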
VP16 counter – counter-screen for ROR gamma inhibitors: Gal4-VP16 reporter; Drosophila S2 Gal4-VP16 UAS-luciferase, luminescence, 20 h; Potency, µM (highest dose often 53.6 µM), actives largely listed as inhibitors; 310,000 compounds, 3.5% hits; AID 2546;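 further: Gal4-VP16 expression switched on by copper sulfate through the metallothionein promoter; nearly all actives have a fitted effect of over 50% in size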
RORg inh – inhibitors of mouse ROR gamma transcriptional activity; P51450; Drosophila S2 Gal4-RORgamma UAS-luciferase reporter, 20 h; Potency, µM (doses to about 53.6 µM), actives largely listed as inhibitors; 310,000 compounds, 5.4% hits; AID 2551; further: nearly all actives have a fitted effect of over 60% in size
Target sequence (P51450 whole entry, looked up, the tested form may be a part): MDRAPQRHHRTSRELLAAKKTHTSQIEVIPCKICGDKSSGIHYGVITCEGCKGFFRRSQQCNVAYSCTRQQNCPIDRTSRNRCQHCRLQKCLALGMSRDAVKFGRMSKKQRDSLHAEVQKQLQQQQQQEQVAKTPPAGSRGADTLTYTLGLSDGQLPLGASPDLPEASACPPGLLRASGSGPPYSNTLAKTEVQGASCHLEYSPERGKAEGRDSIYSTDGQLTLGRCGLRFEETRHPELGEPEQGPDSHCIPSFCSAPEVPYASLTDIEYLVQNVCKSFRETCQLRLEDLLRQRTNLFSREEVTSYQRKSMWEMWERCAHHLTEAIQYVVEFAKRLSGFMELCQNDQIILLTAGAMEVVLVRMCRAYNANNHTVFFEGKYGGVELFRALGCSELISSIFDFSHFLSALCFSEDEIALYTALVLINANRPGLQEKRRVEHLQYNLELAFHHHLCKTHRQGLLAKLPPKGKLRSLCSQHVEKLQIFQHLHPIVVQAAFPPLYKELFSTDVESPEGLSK
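Luminescence from a UAS-regulated Photinus luciferase reporter in stably transfected Drosophila Schneider cells is measured; decreased signal marks ROR gamma inhibition. Fusion expression is induced by 700 uM copper sulfate for 20 hr.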
ELG1 repair inh – inhibitors of ELG1-dependent DNA repair in HEK293T cells. HEK293T ELG1-luciferase reporter, luminescence, 16 h; DNA damage induced by 5-fluorouridine. Potency, µM (highest dose often 46.1 µM), most hits filed as inhibitors. 330,000 compounds, 2.3% hits. AID 504467; further: nearly all actives have a fitted effect of over 55% in size
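Luminescence from the luciferase reporter, measured 30 min after ONE-Glo reagent at room temperature, was the read-out. Beforehand, 2,000 cells per well were exposed for 16 hr at 37 °C to 5-fluorouridine together with compound or vehicle.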
TDP1 cell noCPT – qHTS for Inhibitors of human tyrosyl-DNA phosphodiesterase 1 (TDP1): qHTS in cells in absence of CPT; Potency, µM (series often up to 46.2 µM), most hits filed as inhibitors; DT40 Tdp1-/- hTDP1 cells, no CPT, ATP luminescence, 48 h; 420,000 compounds, 15% hits; further: nearly all actives have a fitted effect of over 55% in size
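Compound effects on proliferation are scored in DT40 Tdp1-/-;hTDP1 cells in the absence of CPT. ATP levels (CellTiter-Glo luminescence) are recorded after a ≥48 hr, 37 °C incubation.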
Of the large screens only hits and unclear results are named; the others gave an inactive call. Sampled rows, rich in hits. Any-hit rate of the full collection: about 15%. The call rests on the fitted dose curve; in most records, active means well fitted curve in the direction sought with a large enough effect; inconclusive means small, poorly fitted or top-dose-only effect, or another doubt; inactive means no such curve, though single readings can be large; an effect the other way counts as inactive or inconclusive.

CC(=O)NC1C(=O)N(CCOc2cccc(C)c2)c2ccc(C)cc21 (stereo not drawn)	none (no result: TDP1 cell CPT, VP16 counter, RORg inh, ELG1 repair inh, TDP1 cell noCPT)
Cn1cccc1/C=N/NC(=O)CNc1ccc2ccccc2c1	ELG1 repair inh inconclusive
O=C(c1ccc(Cl)c(Cl)c1)N1CCC(=O)N([C@H](COCc2ccccc2)Cc2ccccc2)CC1	12-LOX inh inconclusive, TDP1 cell CPT 21µM, TDP1 cell noCPT 18µM (no result: VP16 counter, RORg inh, ELG1 repair inh)
CC1C=CC(C)N1c1ncnc2c1CN(C1CCNC1)C(=O)CN2C (stereo not drawn)	none (no result: TDP1 cell CPT, VP16 counter, RORg inh, ELG1 repair inh, TDP1 cell noCPT)
COc1ccc(OC)c(CN2CCCC(COc3ccccc3C(=O)N3CCCC3)C2)c1 (stereo not drawn)	none (no result: TDP1 cell CPT, VP16 counter, RORg inh, ELG1 repair inh, TDP1 cell noCPT)
CN(C)C1=C(C(=O)Nc2ccc(F)cc2)S(=O)(=O)c2ccccc21	none (no result: TDP1 cell CPT, VP16 counter, RORg inh, ELG1 repair inh, TDP1 cell noCPT)
COc1cccc(NS(=O)(=O)c2ccc3[nH]cc(C(=O)NCCC(C)C)c(=O)c3c2)c1	TDP1 cell CPT 10.3µM, VP16 counter inconclusive, ELG1 repair inh 18.4µM, TDP1 cell noCPT 14.6µM
O=S(=O)(Nc1nc2n(n1)C(c1ccc(F)cc1)C=C(c1ccccc1)N2)c1ccccc1 (stereo not drawn)	TDP1 cell CPT inconclusive, TDP1 cell noCPT 21µM (no result: VP16 counter, RORg inh, ELG1 repair inh)
COc1cccc(CNCCc2c[nH]c3ccccc23)c1OCc1ccccc1	12-LOX inh inconclusive, TDP1 cell CPT 7.3µM, TDP1 cell noCPT 9.2µM
COc1ccc(Nc2ccc(S(=O)(=O)N3CCCCC3)cc2[N+](=O)[O-])cc1	TDP1 cell CPT inconclusive, TDP1 cell noCPT 16µM
Cc1ccc(CC(=O)N(Cc2nc(-c3ccc(C)cc3)no2)C(C)C)cc1	12-LOX inh inconclusive, TDP1 cell CPT inconclusive, TDP1 cell noCPT 23µM (no result: VP16 counter, RORg inh, ELG1 repair inh)
Cc1ccc(-c2csc(NC(=O)C[n+]3cc(-c4ccc(C)cc4)n4c3CCC4)n2)cc1	TDP1 cell CPT 5.8µM, RORg inh inconclusive, ELG1 repair inh inconclusive, TDP1 cell noCPT 9.2µM
CN(CC(=O)Nc1ccc(Cl)c(S(=O)(=O)N2CCOCC2)c1)C(=O)c1cccs1	TDP1 cell CPT inconclusive (no result: VP16 counter, RORg inh)
Cc1cc2ccccn2c1C(=O)c1ccc(C#N)cc1	12-LOX inh inconclusive, TDP1 cell CPT inconclusive, RORg inh inconclusive, TDP1 cell noCPT 23µM
Cn1c(CNC(=O)C(Cc2ccccc2)NS(=O)(=O)c2ccc(Cl)cc2)cc(=O)n(C)c1=O (stereo not drawn)	none (no result: TDP1 cell CPT, VP16 counter, RORg inh, ELG1 repair inh, TDP1 cell noCPT)
CCCCOc1ccc(CNC(=O)c2ccc(NC(=O)N3CCCCc4ccccc43)cc2)cc1	TDP1 cell CPT 18µM, TDP1 cell noCPT 26µM (no result: VP16 counter, RORg inh, ELG1 repair inh)
COc1ccc(C(=O)Nc2nc3n(n2)C(c2ccc(Cl)cc2)C=C(c2ccccc2)N3)cc1OC (stereo not drawn)	TDP1 cell CPT 15µM, TDP1 cell noCPT 15µM (no result: VP16 counter, RORg inh, ELG1 repair inh)
COc1cc(/C=N/O)cc(Br)c1OCc1ccc(C(=O)O)cc1	none (no result: TDP1 cell CPT, VP16 counter, RORg inh, ELG1 repair inh, TDP1 cell noCPT)
O=C(NCC1(COc2ccc(C(F)(F)F)cn2)C[C@@H](O)[C@@H](O)C1)C1CC1 (stereo partly drawn)	none (no result: TDP1 cell CPT, VP16 counter, RORg inh, ELG1 repair inh, TDP1 cell noCPT)
O=S(=O)(Nc1nc2n(n1)C(c1ccc(F)cc1)C=C(c1ccc(Cl)cc1)N2)c1ccccc1 (stereo not drawn)	none (no result: VP16 counter, RORg inh, ELG1 repair inh)
COC(=O)c1ccc(Oc2c(C)oc3cc(OCc4ccccc4)ccc3c2=O)cc1	none (no result: TDP1 cell CPT, VP16 counter, RORg inh, ELG1 repair inh, TDP1 cell noCPT)
C=C(C)Cn1c(SCC(=O)Nc2ccccc2C)nc2sc3c(c2c1=O)CCCC3	TDP1 cell CPT inconclusive, TDP1 cell noCPT inconclusive (no result: VP16 counter, RORg inh, ELG1 repair inh)
O=C(Nc1ccccc1)C1=C(N2CCOCC2)/C(=C/c2cccnc2)CC1	none
O=c1cc(CN2CCN(c3ccccc3)CC2)c2cc(O)c(-c3ccccc3)cc2o1	TDP1 cell CPT 5.8µM, TDP1 cell noCPT 10.3µM
O=C(CNc1cccc(S(=O)(=O)N2CCCC2)c1)Nc1ccc(C(F)(F)F)cc1	12-LOX inh inconclusive, TDP1 cell CPT 16µM, TDP1 cell noCPT 15µM (no result: VP16 counter, RORg inh)
COc1ccc(-c2cn3c(n2)sc2cc(C(=O)Nc4ccc(C)cc4C)ccc23)cc1	12-LOX inh inconclusive, TDP1 cell noCPT inconclusive (no result: VP16 counter, RORg inh, ELG1 repair inh)
O=C(/C=C/c1cccnc1)/C=C/c1cccnc1	TDP1 cell CPT 1µM, VP16 counter 5µM, RORg inh 5µM, ELG1 repair inh inconclusive, TDP1 cell noCPT 0.58µM
Cc1ccc(C)c(NC(=O)c2cc(C)nc3ccccc23)c1	TDP1 cell noCPT inconclusive
COC(=O)[C@]1(C)CCC[C@@]2(C)C3CC[C@@]4(C)C[C@]3(CCC21)CC4=NO (stereo partly drawn)	TDP1 cell CPT inconclusive, ELG1 repair inh inconclusive, TDP1 cell noCPT 21µM (no result: VP16 counter, RORg inh)
CCNc1ccc(S(=O)(=O)N2CCOCC2)cc1NCC(=O)Nc1cccc(Br)c1	TDP1 cell CPT 7.3µM, TDP1 cell noCPT 2.6µM (no result: VP16 counter, RORg inh, ELG1 repair inh)
COc1ccccc1N1CCN(C(=O)c2sc3nc(-c4ccccc4)cn3c2C)CC1	TDP1 cell CPT 16.4µM, ELG1 repair inh inconclusive, TDP1 cell noCPT 18.4µM
O=C1C2C3C=CC(C3)C2C(=O)N1CCc1ccccc1 (stereo not drawn)	none
COC(=O)[C@@]12C[C@@H](CC(=O)NCc3ccc(OC)c(OC)c3)C(=O)N(CCc3ccc(OC)c(OC)c3)C1=CCC(C)(C)C2	TDP1 cell CPT 16.4µM, TDP1 cell noCPT 14.6µM (no result: VP16 counter, RORg inh, ELG1 repair inh)

Compound activity from PubChem BioAssay.
